# Laboratory results taken from paper PMC4336329 (PLoS ONE, 2015).
# Screen size: about 310,000 compounds; about 14,000 (4.5%) showed an effect of 50% or more. The effect is printed as a negative number. The full list was thinned out, with strong results kept by preference.
# Biological target: human ether-à-go-go-related gene (hERG) potassium channel (human, UniProt Q12809)
# Test: primary screen, population patch clamp on CHO cells stably expressing hERG; higher = less effect of the substance
# 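Further: peak tail current of the secondary pulse compared with the same well before compound.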
# Chain of human ether-à-go-go-related gene (hERG) potassium channel (Q12809 whole entry, looked up): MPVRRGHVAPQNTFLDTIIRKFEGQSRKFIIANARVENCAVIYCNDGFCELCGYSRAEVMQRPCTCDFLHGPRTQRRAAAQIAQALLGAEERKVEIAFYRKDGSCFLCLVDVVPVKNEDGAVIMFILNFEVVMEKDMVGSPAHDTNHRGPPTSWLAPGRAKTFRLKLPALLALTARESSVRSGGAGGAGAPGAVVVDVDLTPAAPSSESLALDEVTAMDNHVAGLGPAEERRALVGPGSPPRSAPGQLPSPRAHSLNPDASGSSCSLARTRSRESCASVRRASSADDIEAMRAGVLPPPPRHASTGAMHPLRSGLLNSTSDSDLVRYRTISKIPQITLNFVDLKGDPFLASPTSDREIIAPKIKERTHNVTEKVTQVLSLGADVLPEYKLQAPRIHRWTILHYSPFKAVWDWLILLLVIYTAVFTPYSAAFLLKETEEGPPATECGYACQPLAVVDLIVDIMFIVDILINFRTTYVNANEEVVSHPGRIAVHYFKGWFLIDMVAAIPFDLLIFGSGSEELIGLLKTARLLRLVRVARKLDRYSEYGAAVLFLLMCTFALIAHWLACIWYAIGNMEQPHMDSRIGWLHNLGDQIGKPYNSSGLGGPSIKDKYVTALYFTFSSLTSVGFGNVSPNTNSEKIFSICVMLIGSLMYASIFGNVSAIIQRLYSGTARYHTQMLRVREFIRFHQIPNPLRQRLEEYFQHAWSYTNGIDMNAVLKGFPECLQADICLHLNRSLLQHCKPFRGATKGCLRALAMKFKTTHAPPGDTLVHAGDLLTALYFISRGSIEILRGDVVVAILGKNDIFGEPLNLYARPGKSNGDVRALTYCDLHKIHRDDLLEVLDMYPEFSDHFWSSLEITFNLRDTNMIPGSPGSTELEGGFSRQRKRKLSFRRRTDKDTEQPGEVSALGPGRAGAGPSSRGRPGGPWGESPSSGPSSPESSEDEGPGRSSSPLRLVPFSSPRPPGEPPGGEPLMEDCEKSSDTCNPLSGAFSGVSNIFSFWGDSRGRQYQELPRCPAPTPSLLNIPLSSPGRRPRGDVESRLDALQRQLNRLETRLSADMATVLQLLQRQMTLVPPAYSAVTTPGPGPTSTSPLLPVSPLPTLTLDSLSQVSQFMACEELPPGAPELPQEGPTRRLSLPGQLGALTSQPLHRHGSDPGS
row,SMILES,"hERG current change (%, negative = inhibition) at 10uM"
1,N#Cc1cccnc1N1CCN(C(=O)c2ccc3c(c2)S(=O)(=O)c2ccccc2C3=O)CC1,-22.7%
2,O=C(Nc1ccc(N2CCN(C(=O)c3cccs3)CC2)cc1)c1ccco1,17.7%
3,COc1ccc(C)cc1NC(=O)CN1CCN(c2ccccc2F)CC1,-10.3%
4,CCOC(=O)C1(CC2CCCCO2)CCN(Cc2nc(-c3cccs3)oc2C)CC1 (centres unmarked),-67.6%
5,COc1ccc(C(=O)NCc2nnc(SCC(=O)N3CCCCC3)o2)cc1,29.8%
6,Cn1c(N)c(C(=O)COC(=O)CCCc2nc3ccccc3s2)c(=O)n(C)c1=O,9.03%
7,Cc1cccc(C)c1-n1c(C)cc(/C=N/NC(=O)c2ccncc2)c1C,-12%
8,CCOc1ccc(CC(=O)Nc2cccc(-c3ccc4nnc(C)n4n3)c2)cc1,-51.1%
9,CC(=O)c1cccc(S(=O)(=O)N(C)C2CCN(C)CC2)c1.Cl,-2.43%
10,O=C(Nc1ccccc1)N1CCC(c2ccccc2)C1 (centres unmarked),-4.49%
11,Cc1nn(C(C)C(=O)NC2CCC(C)CC2)c(=O)c2nn(-c3ccccc3)c(C)c12 (centres unmarked),-28.3%
12,Cc1sc2ncnc(N3CCC(C(=O)Nc4cc(Cl)ccc4Cl)CC3)c2c1C,4.42%
13,Cl.O=C(CN1CCCCCC1)N1c2ccccc2Sc2ccc(C(F)(F)F)cc21,-1.87%
14,CCCCN1C2CCCC1CC(NC(=O)c1cccc(OC)c1)C2 (centres unmarked),-19.3%
15,Cc1c(NS(=O)(=O)c2ccc(C(=O)NCc3ccc(F)cc3)cc2)c(=O)n(-c2ccccc2)n1C,-15%
16,CCNC(=O)c1cc2c(=O)n3cccc(C)c3nc2n(CCc2ccccc2)c1=N,-80.3%
17,N/C(=N/OCC(=O)Nc1cccc2ccccc12)c1nonc1N,-14%
18,COc1ccc(CCNS(=O)(=O)c2ccc3oc(C(=O)O)c(C)c3c2)cc1OC,0.0936%
19,Cc1ccc(OCC(=O)c2ccc(Cl)s2)c([N+](=O)[O-])n1,2.66%
20,O=C(c1ccc(F)cc1)N1CCCC(C(=O)N2CCCCC2)C1 (centres unmarked),16.5%
21,CCN1CCN(C(c2cccs2)C(C)NC(=O)Oc2ccccc2)CC1 (centres unmarked),-38.5%
22,O=C([O-])C(CCCCNS(=O)(=O)c1ccc(F)cc1)NS(=O)(=O)c1ccc(F)cc1.[K+] (centres unmarked),20.3%

row,SMILES,"hERG current change (%, negative = inhibition) at 10uM"
1,C[C@H]1CCC(=O)N([C@H](COc2ccccc2)Cc2ccccc2)CC1,-42.7%
2,O=C(NCc1ccccc1)C1CCN(S(=O)(=O)N2CCCCCC2)CC1,-11%
3,N#Cc1ccccc1NC(=O)CN1CCN(Cc2ccccc2)CC1,-60.1%
4,Cc1ccc(S(=O)(=O)N2CCCC2)cc1C(=O)NCc1ccccc1CN1CCCC1,-52.3%
5,COC(CNC(=O)c1ccc2c(c1)nc(C)n2-c1cccc(C)c1)OC,0.933%
6,O=S(NC1CCCCC1)C12CC3CC(CC(C3)C1)C2 (centres unmarked),-12.4%
7,O=S(=O)(NCCc1ccc(F)cc1)c1cccc2cccnc12,-0.538%
8,COc1ccc(C(=O)NC(=S)N2CCN(c3ccc([N+](=O)[O-])cc3)CC2)cc1,-49.2%
9,COc1ccc(C(=O)N2CCN(Cc3ccc(OC)c(OC)c3)CC2)cc1.O=C(O)C(=O)O,0.702%
10,CCc1cc(=O)oc2cc(C)cc(OCC(=O)NCc3cccnc3)c12,-31.5%
11,COc1cccc(-n2c(SCC(N)=O)nnc2-c2ccncc2)c1,16%
12,CC(=O)c1sc(NC(=O)c2cc(S(=O)(=O)N3CCOCC3)ccc2F)nc1C,-1.54%
13,CC(=O)Nc1nnc(SCC(=O)N2C(C)CCCC2C)s1 (centres unmarked),12.9%
14,O=C(CSc1ccc([N+](=O)[O-])cc1)Nc1cccc(S(=O)(=O)Nc2ccccc2F)c1,-74.4%
15,CSc1ccc(/C=C(/NC(=O)c2ccccc2)C(=O)NCCN2CCOCC2)cc1,-44.8%
16,CCCCOc1ccc(-c2c(C(=O)Nc3ccccc3)c(C)[nH]c(=S)c2C#N)cc1,12.1%
17,CCC(=O)N1CCN(c2ccc(NC(=O)c3ccc(Br)o3)cc2)CC1,-26.9%
18,Cn1c(O)c(C(=Nc2ccccc2)SCc2ccccc2Cl)c(=O)n(C)c1=O,21.5%
19,Cc1nc2c(-c3ccc(F)cc3)c(C)nn2c(C)c1CCC(=O)N1CCC(Cc2ccccc2)CC1,-21.2%
20,CN1CCC(=O)N([C@H](CSc2ccccc2)Cc2ccccc2)CC1,-45.8%
21,CCOC(=O)N1CCN(c2ccc([N+](=O)[O-])cc2)CC1,-59.4%
22,O=C(O)C1CC(c2ccccc2)=Nc2ccccc2S1 (centres unmarked),1.43%

row,SMILES,"hERG current change (%, negative = inhibition) at 10uM"
1,O=C(/C=C/c1ccccc1)NC(=O)c1ccccc1O,9.95%
2,CCN(CC)S(=O)(=O)c1ccc(N2CCOCC2)c(NC(=O)c2ccccc2F)c1,-15.8%
3,CCOC(=O)C1=C(O)/C(=C\c2ccc(O)c(OCC)c2)N=C1C,8.17%
4,CCc1ccccc1NC(=O)c1ccc(CN2CCC(Cc3ccccc3)CC2)cc1,-50.8%
5,CS(=O)(=O)c1ccc2nc(NC(=O)c3cc(-c4ccccc4)nn3-c3ccccc3)sc2c1,8.38%
6,CN1CCN(C(=O)c2cc3ccccc3[nH]2)CC1,-3.26%
7,CC(=O)Nc1ccc(NC(=O)c2cc[n+]([O-])cc2)cc1,25.2%
8,CCN(CC)CCOc1ncnc2c1oc1ccccc12,-39.1%
9,Cc1c(CN2CCCC(CO)(Cc3cccc(Cl)c3)C2)cnn1C (centres unmarked),-11.2%
10,COc1cc(CNCCN(C)C)ccc1OCc1c(F)cccc1Cl.Cl,-19.6%
11,CCc1nnc2n1N=C(c1ccc(Cl)cc1)CS2,8.48%
12,COc1ccc(C)cc1Nc1n[n+](-c2ccccc2)c(-c2ccc(NC(C)=O)cc2)s1.[Cl-],12.8%
13,O=C(O)CCn1c(=S)oc2ccccc21,-0.618%
14,Cn1c(=O)c2c(nc(N3CCCC3)n2C)n(C)c1=O,10%
15,CCc1ccccc1NC(=O)CN1CCN(C(=O)CCC(=O)N2CCC(c3ccccc3)=N2)CC1,-58%
16,CCOc1ccc(-c2nnc(SCc3nc4ccccc4[nH]3)n2N)cc1,-34.3%
17,CCOc1ccccc1Nc1cc(C)nc2ccc(C)cc12,-70.1%
18,Cc1ccc(-c2cc(C(=O)N3CCN(C(=O)c4ccco4)CC3)[nH]n2)cc1C,5.83%
19,O=S1(=O)N=C(N(CCO)/N=C/c2ccc(Br)cc2)c2ccccc21,15%
20,Cc1ccc(S(=O)(=O)N2CCn3cccc3C2C)cc1 (centres unmarked),-22.7%
21,O=C(c1cc(C2CC2)on1)N1CCCC(N2CCN(c3ccc(F)cc3)CC2)C1 (centres unmarked),-63.7%
22,CN(c1ccc(C(=O)NCCSCc2c(F)cccc2Cl)cc1)S(C)(=O)=O,1.6%

row,SMILES,"hERG current change (%, negative = inhibition) at 10uM"
1,Cc1ccc(-n2ncc(C(=O)Nc3ccc(Cl)cc3)c2C2CCNCC2)cc1C.Cl,-71.7%
2,OCc1ccccc1OCCCOc1cccc2cccnc12,-3.4%
3,O=C(O)c1cc(-c2ccccc2)nn1CC1CC(c2cccc([N+](=O)[O-])c2)=NO1 (centres unmarked),19.1%
4,COc1cc(/C=N/NC(=O)c2cc3ccccc3cc2O)ccc1OCCN1CCCCC1,-65.9%
5,c1cncc(-c2nc3ccccc3s2)c1,2.39%
6,COc1cccc(/C=N/NC(=S)NCCc2ccccc2)c1,10.5%
7,Cc1cccc(-c2nc3c(c(SCC(=O)N4CCOCC4)n2)Cc2c(CO)cnc(C)c2O3)c1,5.78%
8,Cc1cc(S(=O)(=O)NCCc2ccccc2)ccc1-n1cnnn1,-17.1%
9,O=C(C1CCC1)N1CCN(c2ccccc2)CC1,13.6%
10,O=C(NCC(=O)N(CCc1ccccc1)C(C(=O)NC1CCCC1)c1cccnc1)c1ccco1 (centres unmarked),-43.8%
11,CCCCNC(=O)CS(=O)Cc1nc(-c2ccc(C)cc2)oc1C (centres unmarked),-17.5%
12,CCOc1ccccc1CN1CCN(Cc2ccc3cc(F)ccc3n2)CC1CCO (centres unmarked),-65.7%
13,O=C(Nc1ccccc1F)NC1CCN(Cc2nnnn2Cc2ccc(F)cc2)CC1,-69.2%
14,COCC(=O)Nc1nnc(SCC(=O)N2C(C)CCCC2C)s1 (centres unmarked),15.2%
15,COc1ccc(Cc2c(O)nc(SCC(=O)NC34CC5CC(CC(C5)C3)C4)[nH]c2=O)cc1,4.4%
16,N#Cc1ccc(CN2CCN(C(=O)c3cc(Cl)c4c(c3)OCCO4)CC2)cc1,-67.7%
17,CCOCc1c(C(=O)N2CCN(Cc3ccc(Br)s3)CC2)oc2ccccc12,-30.9%
18,O=C(c1cc(F)ccc1F)C1CCCN(CCCc2ccccc2)C1 (centres unmarked),-73.2%
19,COc1cccc(N2CCN(S(=O)(=O)c3cccc4cccnc34)CC2)c1,15.5%
20,CC(NC(=O)Cn1cc2c(n1)CCCCC2)c1ccccc1 (centres unmarked),1.69%
